{"source": "PubChem BioAssay (NCI)", "note": "Compounds without any hit were thinned out: in the full panel of roughly 83,000, 20% have a hit.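 Plates (96-well) were seeded with cells, treated with compound at one concentration, and incubated for 48 hours before percent growth was determined.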 Values without a mark were called inactive. Calls of active or inactive are those of the source."}
{"system": "U251 CNS", "experiment": "NCI-60 one-dose screen, 48 h (100 = growth as untreated, 0 = no growth, -100 = all killed)", "details": "10 µM unless noted", "protocol": "Growth inhibition of the U251 human tumor cell line is measured as a screen for anti-cancer activity. Cells are grown in 96 well plates and exposed to the test compound for 48 hours. Compounds are tested at a single concentration, which is 10^-5 M for most compounds. The reported endpoint is percent growth (GI% or GIPRCNT), where numbers from 0 - 100% represent growth inhibition, and numbers from -100% - 0 represent cell death. For example, a value of 40 represents 60% growth inhibition. A value of 0 means no net growth occurred over the course of the experiment. A value of -40 indicates 40% of cells at the beginning of the experiment died by the end of the experiment. A value of -100 means all cells are dead at the end of the experiment.\nNCI-60 Human Tumor Cell Lines Screen was performed using the standard one-dose NCI protocol, which is described in more detail at https://dtp.cancer.gov/discovery_development/nci-60/default.htm.\nCompounds with GIPRCNT values below 10 were considered active. Activity score was based on GIPRCNT using the following formula: […]\nScore is 0 for GIPRCNT values of 100 or above, 50 for GIPRCNT values of 0, and 100 for GIPRCNT values of -100."}
{"smiles": "COc1c(C(=O)/C=C/c2ccc(C)o2)c(O)cc2occc12", "growth": "75.4%"}
{"smiles": "COc1ccc(-c2nc3ccc(Cc4ccc5nc(-c6ccc(OC)cc6)[nH]c5c4)cc3[nH]2)cc1", "growth": "16.9%"}
{"smiles": "COc1ccc2[nH]c(O)c(/C=c3/ccc4c(c3)N=C(c3ccc(F)cc3)N=4)c2c1", "growth": "42.1%"}
{"smiles": "COc1ccc2nc(C)cc(Nc3ccccc3O)c2c1", "growth": "-27.5% (active)"}
{"smiles": "COc1ccc(OC)c(Nc2nc(-c3c(C)nc4sccn34)cs2)c1", "growth": "89.5%"}
{"smiles": "Cc1ccc(N=CNN=C(N)N)cc1", "growth": "97.2%"}
{"smiles": "COc1ccc(C(=O)c2cc(C)c(OC)c(C)c2)cc1OC(=O)CCl", "growth": "6.71% (active)"}
{"smiles": "COCCOCCOCc1n(Cc2ccc3ccccc3n2)c2ccccc2[n+]1Cc1ccc2ccccc2c1", "growth": "12.4%"}
{"smiles": "Cc1ccc(S(=O)(=O)NC(CCC(=O)Nc2ccc(Cl)cc2)C(=O)Nc2ccc(Cl)cc2)cc1", "note": "(stereo not given)", "growth": "12.5%"}
{"smiles": "Cc1ccc(CSCc2ccc(C(=O)NC3CC3)o2)cc1", "growth": "56.4%"}
{"smiles": "COc1cc2nccc(Oc3ccc(NC(=O)C4(C(=O)Nc5c(F)cc(F)cc5F)CC4)cc3)c2cc1Oc1ccc(N)cn1", "growth": "67.3%"}
{"smiles": "CCCCCCCCCCCCCCCc1cc(O)ccc1[N+](=O)[O-]", "growth": "70.1%"}
{"smiles": "CCCCN(CCCC)CCC(=O)c1ccc(OC)c2ccccc12", "growth": "86.7%"}
{"smiles": "Clc1ccccc1Nc1nnc(-c2ccncc2)s1", "growth": "103%"}
{"smiles": "Cc1ccc(NC(=O)c2[nH]c(SCCN(C)C)nc2-c2ccc(F)cc2)cc1Nc1ccc2ncn(C)c(=O)c2c1", "growth": "66.6%"}
{"smiles": "CC(C)c1[nH]ncc1-c1nc2ccc3[nH]ncc3c2c2c1CCCC2", "growth": "37.7%"}
{"smiles": "CCNC(=S)N(Cc1ccccc1)Cc1ccccc1", "growth": "96.4%"}
{"smiles": "Nc1cccc(S(=O)(=O)c2cccc(N)c2)c1", "growth": "113%"}
{"smiles": "CC1CN(CCCOC(=O)Nc2ccc(Cl)cc2)CCN1C(C)(C)C", "note": "(stereo not given)", "growth": "108%"}
{"smiles": "Nc1cc2nc3ccccc3oc-2cc1=O", "growth": "35.6%"}
{"smiles": "CC1CCN(Cc2ccc(NC(=O)c3cc4ccc5cccnc5c4[nH]3)cc2)CC1", "growth": "14.7%"}
{"smiles": "C[C@@H](C[C@H](CC1CC1)c1ccccc1)c1ccc2ccccc2c1", "growth": "101%"}
{"smiles": "CCN(CC)CCCNc1cccc2c(C)cc(OC)nc12", "growth": "94.3%"}
{"smiles": "COc1cc(NC(C)CCCN)c2ncccc2c1Sc1ccc(Cl)cc1", "note": "(stereo not given)", "growth": "39.3%"}
{"smiles": "Nc1nc2ccc([C@@H]3Nc4ccc5[nH]ncc5c4[C@H]4[C@H]5CCC(C5)[C@H]43)cc2s1", "growth": "23.8%"}
{"smiles": "CN1CCN(Cc2ccc(NC(=O)c3cccc(C#Cc4cnc(N)c5ncccc45)c3F)cc2C(F)(F)F)CC1", "growth": "-88.2% (active)"}
{"smiles": "Cc1cc(C#Cc2ccccc2)ccc1-n1c(/C=C/c2ccc(F)cc2)nc2ccccc2c1=O", "growth": "82%"}
{"smiles": "CC(C)(C)c1ccc(Cn2c(-c3nonc3N)nc3ccccc32)cc1", "growth": "64.5%"}
{"smiles": "O=C(CN1CCN(c2ccccc2)CC1)N1CCN(c2nnc(-c3ccc(Cl)cc3)c(-c3ccc(Cl)cc3)n2)CC1", "growth": "60.4%"}
{"smiles": "CCCCCCCCNC(C)C(O)c1ccc(SC(C)C)cc1", "note": "(stereo not given)", "growth": "42.5%"}
{"smiles": "c1ccc(C(CC2=NCCCN2)c2ccccc2)cc1", "growth": "90.8%"}
{"smiles": "[Ag].[Ag].[NH-]S(=O)(=O)c1ccc(N=Nc2cc(N=Nc3ccc(S([NH-])(=O)=O)cc3)c3c(NC(=O)C(Cl)Cl)cccc3c2OC(=O)C(Cl)Cl)cc1.[c-]1nccs1.[c-]1nccs1", "growth": "75.2%"}
{"smiles": "COc1ccc(C2C3=C(COC3=O)N(CCO)c3cc(OC)c(OC)cc32)cc1", "note": "(stereo not given)", "growth": "101%"}
{"smiles": "Cc1cc(-c2nnc(/C=C/c3ccc4c(c3)OCO4)o2)n[nH]1", "growth": "85.1%"}
{"smiles": "CC(=O)c1ccc(-n2c(-c3cc(-c4ccsc4)n[nH]3)n[nH]c2=S)cc1", "growth": "102%"}
{"smiles": "CCCCn1cnc(-c2cc(-c3ccccc3)cc(C(F)(F)F)c2)n1", "growth": "97.7%"}
{"smiles": "O=NN(CC(=O)NNc1ccccc1)CC(=O)NNc1ccccc1", "growth": "78.8%"}
{"smiles": "CC(=O)OC1Oc2cc(C)c(C)cc2-c2oc(=O)c(-c3cc4ccccc4oc3=O)cc21", "note": "(stereo not given)", "growth": "66.6%"}
{"smiles": "C#CC[C@@H]1C[C@]2(C)[C@H]3CC[C@@H]4[C@H]5C(C(=C)C)CC[C@]5(C(=O)NCCCN5CCN(CCCN)CC5)CC[C@@]4(C)[C@]3(C)CC[C@H]2C(C)(C)[C@H]1OC(C)=O", "note": "(stereo not given in full)", "growth": "-68.2% (active)"}
{"smiles": "CC(=O)c1c(C)nc(-c2cc(C)cc(Cl)c2)nc1-c1cccc(Oc2ccccc2)c1", "growth": "76.1%"}
